Compound activity as filed in PubChem.
Most compounds without a hit are left out; they make up all but 1.9% or so of the library.
Autophagy mod: autophagy modulation, high-content screen; MEF GFP-LC3 puncta imaging; test concentration mostly 10 µM; calls only at 10 µM (by protocol); actives 0.98% (n = 190,000); AID 463193;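 active means percentage of spot-positive cells more than 3 SD above its plate mean, without a fluorescence outlier flag or 80% toxicity; inconclusive means no clear call, values can overlap the other calls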;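 further: spot-positive cell cutoff set from DMSO-treated cells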
Ins promoter up: MIN6 insulin promoter up-regulation. MIN6 insulin promoter-GFP reporter, high-content imaging; active compounds read high. z-score at 5 µM. actives 0.3% (n = 190,000). AID 1625;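 active means z-score above 3 at 5 µM with at least 500 cells counted in the well; inconclusive means wells under 500 cells, flagged as cytotoxic or low count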
Efa HMGR inh: blocks class II HMG-CoA reductase of Enterococcus faecalis | purified E. faecalis HMGR, NADPH absorbance 340 nm kinetic | inhibition, % at 10 µM | actives 0.41% (n = 190,000) | AID 1066;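 active means inhibition above a set limit, the median over all tested compounds plus 3 SD, cut at about 9.5% in these data; inconclusive means no clear call, values can overlap the other calls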;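 further: enzyme runs in reverse so mevalonate oxidation gives rising NADPH absorbance; 0% = complete reaction with DMSO and 100% = background rate lacking mevalonate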
INS promoter inh: TRM-6 insulin promoter activity inhibition; TRM-6 cells (human fetal islet line), insulin promoter-eGFP reporter, imaging; reporter expression induced with tamoxifen; inhibition, % at 2 µM; actives 0.9% (n = 130,000);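 active means inhibition above the mean plus 3 SD, with well images judged a real hit on visual review, cut at about 60% in these data, passing the limit was not always enough; inconclusive means inhibition over the cutoff but images rejected on review; inactive means inhibition not above the cutoff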
An asterisk follows results filed as active; i = inactive; ? = inconclusive; · = no result shown; + = active, no number; ! = not confirmed by another sample.

SMILES	Autophagy mod	Ins promoter up	Efa HMGR inh	INS promoter inh
CN(C)c1ccc2c3c(ccc(N(C)C)c13)COC2	i	0.55	15*	·
COc1ccccc1NC(=O)CC(=O)CSc1nnc(-c2ccc(C)cc2)n1C	i	0.03	-1	·
COc1cccc(/C=C2/SC(=O)N(C)C2=O)c1OCc1ccc(C(=O)O)cc1	i	·	10*	-18
Cc1cc(C)n2ncc(/C(N)=N/OC(=O)Nc3ccccc3)c2n1	·	-0.51	·	·
COc1ccc(C)cc1NC(=O)COC(C)=O	i	3.5*	2	-15
CCOC(=O)/C=c1\s/c(=C\c2ccccc2C)c(=O)n1CC(=O)NCc1ccc2c(c1)OCO2	i	-0.15	-3	·
Cc1ccc(C(C(=O)NCc2ccco2)N(C(=O)CNC(=O)c2cccs2)c2c(C)cccc2C)cc1 (configuration not stated)	i	0.07	4	·
COc1cc2nc(CN3CCOCC3)n(CC(=O)NCC(F)(F)F)c(=O)c2cc1OC	·	0.96	·	·
COc1ccc(/C=N/Nc2nc(Nc3ccccc3)nc(N3CCCC3)n2)cc1	i	-0.52	11*	-44
O=C1CN(C(=O)COC(=O)c2cc(S(=O)(=O)N3CCOCC3)ccc2Cl)c2ccccc2N1	·	0.39	·	·
CCN(CC)C(=O)c1sc2c(c1C)c(=O)n(-c1ccc(C)c(C)c1)c(=O)n2CC(=O)NCC1CCCO1 (configuration not stated)	i	0.1	-4	83*
Cc1cccc(CSc2cccc3cccnc23)c1	+	·	-2	50
Clc1cccc(/C=N/Nc2ncnc3ccccc23)c1	i	-0.46	-1	·
O=c1c2ccccc2sn1-c1ccc(S(=O)(=O)N2CCCCC2)cc1	i	·	·	28
Cc1cccc(N/N=C(\C#N)S(=O)(=O)C(C)(C)C)c1	i	1.5	17*	91*
O=C(CSc1ncccn1)NC(=O)Nc1ccc2c(c1)OCCO2	i	0.02	-9	27
COc1ccc(C2C(C(=O)c3ccccc3)=C(C)Nc3nc4ccccc4n32)c(OC)c1 (configuration not stated)	i	3.8*	-4	-46
Cc1sc(NC(=O)CN(CCc2ccccc2)C(=O)C2CC2)c(C(N)=O)c1C	i	0.27	-7	·
CCOc1ccc(Cn2c3ccc(OC)cc3c3nc4ccccc4nc32)cc1OC	+	0.48	-8	-81
Cn1nc(-c2ccc(Cl)cc2)c2cc(C(=O)NCCCN3CCCC3)sc21	+	-0.32	-3	·
CC1CCC(C(C)C)C(OC(=O)Cn2c(-c3ccc(Br)cc3)[n+](C)c3ccccc32)C1 (configuration not stated)	+!	-1.9	-3	0
CS(=O)(=O)N(CC(N)=O)c1cccc(Br)c1	i	0.26	17*	i
Clc1ccc(/C=N/Nc2nnc(Cl)c3ccccc23)cc1	+	·	7	69
CC(C)=CCC/C(C)=C/CC(C)(C)CNCCN1CCNCC1	i	-0.26	-6	-36
COc1cc(-c2ccc(NC(=O)CN3CCC(C)CC3)c(OC)c2)ccc1NC(=O)CN1CCC(C)CC1	+	0.06	-1	·
SMILES	Autophagy mod	Ins promoter up	Efa HMGR inh	INS promoter inh
CCOc1cc(C2C3=C(CCCC3=O)Nc3ccc4ncccc4c32)ccc1O (configuration not stated)	i	-0.04	12*	0
O=c1[nH]c(=O)n([C@H]2C[C@H](O)[C@@H](CO)O2)cc1C(F)(F)F	+	·	9	-5
Cc1[nH]n(-c2cccc(Cl)c2)c(=O)c1C=NCC(C)C	i	1.1	4	·
CCOc1ccc(N=C2NC(=O)S/C2=C\c2ccc(OC)cc2)cc1	+	·	-4	3
COc1cccc(-c2nc(-c3ccc4c(c3)NC(=O)CO4)cs2)c1	i	·	2	18
COc1cc2c(cc1OC)CN(C(=O)c1sc(-c3cnccn3)nc1C)CC2	·	-0.46	·	·
O=C(O)CSc1nnc(CSc2nc3ccccc3s2)n1-c1ccccc1	i	-0.66	11*	·
O=C(NCc1ccc(Cl)cc1)C(=O)NCC1OCCN1C(=O)c1ccc(Cl)cc1 (configuration not stated)	i	·	-2	69*
COc1ccc(-c2csc(C3=C(O)CN(C(C)C)C3=N)n2)cc1OC	i	-1	-6	·
CC(C)(C)n1nc2c(c1NC(=O)c1ccccc1F)CS(=O)C2 (configuration not stated)	+	1.1	-4	·
O=C(c1ccc(Cl)cc1)c1cc([N+](=O)[O-])ccc1N1CCOCC1	+	0.32	-4	·
O=C(O)Cn1cc(/C=c2/sc3nc4ccccc4n3c2=O)c2ccccc21	i	0.35	-4	36
[O-][n+]1cccc2c(Br)cc(Br)c(O)c21	i	0.45	9.9*	64
O=c1[nH]c(N2CCN(c3ccccc3)CC2)nc2c1CCCC2	i	0.22	-1	-8
CN(C)CCNc1oc(COc2ccc(-c3ccccc3)cc2)nc1C#N	+	-1.2	-2	31
COC(=O)Cc1[nH]n(-c2nc3ccccc3s2)c(=O)c1C(C)=O	i	0.82	-4	18
COc1cc(OC)cc(C(=O)NCC(=O)OCC(=O)N2CC(C)CC(C)C2)c1 (configuration not stated)	i	-0.01	-4	-42
CCOCCCNC(=O)NC(=O)CN1CCN(S(=O)(=O)c2ccc3c(c2)OCCO3)CC1	i	0.09	-4	·
N#C/C(=C/c1ccc(-c2cc(C(=O)O)cc(C(=O)O)c2)o1)c1nc2ccccc2s1	i	3*	-4	6
Cc1ccc(NC(=S)NC(=O)CC2CC(C)(C)OC2=O)cc1 (configuration not stated)	i	-0.3	28*	·
Cc1cnc(NC(=O)CCCc2nc3ccccc3s2)s1	+	-0.37	1	3
COc1ccccc1Nc1nc(N)nc(CSC(=S)N2CCCCC2)n1	·	-0.08	·	·
CCc1ccc(CN2CCN(C(=O)c3cccc(OC)c3OC)CC2)cc1	i	-0.33	-9	44
COCc1nnc(NC(=O)c2ccc(S(=O)(=O)N(CC(C)C)CC(C)C)cc2)o1	i	0.12	-2	·
CCOC(=O)N1CCN(S(=O)(=O)c2ccc(C(=O)Nc3nnc(C4CC4)o3)cc2)CC1	i	-0.08	-3	·
SMILES	Autophagy mod	Ins promoter up	Efa HMGR inh	INS promoter inh
C=CCc1cccc(CNc2c(C)n(C)n(-c3ccccc3)c2=O)c1O	i	0.29	-3	76*
CCOC(=O)C1(CC2CCCCO2)CCN(S(=O)(=O)c2cc(C)cs2)CC1 (configuration not stated)	i	0.15	-2	·
O=C(N/N=C/C1CC2CCC1C2)c1ccc2c(c1)OCO2 (configuration not stated)	i	0.04	1	0
CN1CCN(c2ccc(-c3ccc4ccccc4n3)cc2)CC1	+	2	-5	·
CCCCCCc1cc2cc(S(=O)(=O)c3ccc(F)cc3)c(=O)oc2cc1O	i	0.62	1	·
COC(=O)C/C=C/[C@@H](C)[C@@H](/C=N/OCC[C@@H]1C=C[C@H](OC(C)=O)[C@@H](COC(C)=O)O1)NS(=O)(=O)c1ccc(C)cc1	+	1.1	-6	24
Cc1c(C(=O)Nc2ccc(F)cc2)oc2ccc(S(=O)(=O)N3CC(C)CC(C)C3)cc12 (configuration not stated)	i	-0.94	-2	71*
Cc1c(/C(O)=C2/C(=O)C(=O)N(Cc3cccnc3)C2c2ccccn2)cnn1-c1ccccc1 (configuration not stated)	i	-1.7	-6	·
NNC(=O)C12CC3CC(C1)CC(n1ncnn1)(C3)C2	i	0.32	0	-46
c1ccc(-n2ncc3c(N4CCN(c5ccccn5)CC4)nc(N4CCCCCC4)nc32)cc1	i	4.1*	1	·
